Screening results: PubChem BioAssay, Broad Institute
C2C12 statin: suppressors of simvastatin-induced myotoxicity in C2C12 myotubes; AID 602340; ATP luminescence, 48 h; scaled: DMSO 0, geranylgeraniol control 100; rescue of ATP level, % at 7.49 µM; 330,000 compounds, 0.78% hits;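 active means mean ATP rescue above about 67%, or every replicate alone reaching that limit, limit read from the data, passing the limit was not always enough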;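 further: myotubes were challenged with 10 µM simvastatin during compound exposure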
miR122 inh: miR-122 inhibition in Huh7 cells; activation (reporter increase), % at 12.5 µM; 340,000 compounds, 0.3% hits; Huh7 miR-122 Renilla luciferase sensor, 48 h; neutral wells = 0, positive control = 100; AID 602342;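 active means mean replicate activation score at least 90 and every replicate individually at or above 90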;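 further: higher luciferase means less miR-122 activity so hits act as miR-122 inhibitors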
INS-1E GSIS act: GLuc luminescence reporter in INS-1E cells, primary screen for activators of glucose-dependent secretion of insulin; INS-1E GLuc reporter insulin secretion, 2-3 h; 370,000 compounds, 0.61% hits; activation, % at 16.6 µM;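 active means lowest replicate activation of at least 40%, so every replicate reaches that level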;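 further: 0% = median of neutral control wells and 100% = median of IBMX positive control wells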
EWS-Fli inh: blocks EWS/Fli oncoprotein-driven transcription; A673 NR0B1-luciferase reporter, viability-normalised; inhibition, % at 12.6 µM; 350,000 compounds, 0.67% hits; AID 651661;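 active means mean inhibition of at least 50% after viability correction, with every replicate also passing that limit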;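 further: firefly luciferase signal divided by Alamar Blue viability fluorescence both relative to DMSO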
PAX8 inh HTS: PAX8 transcriptional activity inhibition. RMG-I TPO-luciferase reporter, SteadyGlo, 24 h. inhibition, % at 12.6 µM. 360,000 compounds, 1.2% hits;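 active means mean replicate inhibition at least 60% with every replicate also reaching 60%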;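 further: luciferase light reporting Pax8 driven TPO promoter activity; plate controls were median of neutral control wells for no effect and mitoxantrone controls for full effect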
HIV Env fusion: inhibitors of HIV Env-mediated cell fusion; HeLa-JRFL Env/CEM21 cell fusion, luciferase; 360,000 compounds, 1.1% hits; AID 651610; inhibition, % at 12.3 µM;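 active means mean replicate inhibition score of at least 50 and every replicate individually at or above 50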;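 further: 0% = plate neutral controls and 100% = maraviroc near 300 nM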
Numbers without * were called inactive; i = inactive; ? = inconclusive; . = no result shown; [ ] = another dose, or the depositor's remark. An excerpt weighted towards active compounds, which were near 3.1% of everything screened.

SMILES	C2C12 statin	miR122 inh	INS-1E GSIS act	EWS-Fli inh	PAX8 inh HTS	HIV Env fusion
C[C@@H]1CN([C@@H](C)CO)C(=O)c2cc(NS(=O)(=O)c3ccccc3)ccc2O[C@H]1CN(C)Cc1ccc(Oc2ccccc2)cc1	-18	0[16.7 µM]	-17	-25	-27	94*[16.7 µM]
CC(C)NC(=O)Nc1ccc2c(c1)C(=O)N([C@H](C)CO)C[C@@H](C)[C@H](CN(C)C(=O)Nc1ccc(C(F)(F)F)cc1)OCCCC[C@@H](C)O2	.	-9[16.7 µM]	-6	24	68*	-12[16.7 µM]
C[C@@H]1CCCCO[C@@H](CN(C)CC2CCCCC2)[C@H](C)CN([C@H](C)CO)C(=O)c2cc(NC(=O)Nc3ccccc3)ccc2O1	.	-9[16.7 µM]	-25	24	86*	41[16.7 µM]
CCC(=O)N(C)C[C@@H]1Oc2cc(C#CCOC)ccc2S(=O)(=O)N([C@@H](C)CO)C[C@H]1C	-10	0[16.7 µM]	3	-1	.	-17[16.7 µM]
Cc1c(Cl)cccc1NC(=S)NNc1ncc(C(F)(F)F)cc1Cl	.	-4	.	.	.	67*
C[C@@H]1CCCCO[C@H](CN(C)C(=O)Cc2ccccc2)[C@H](C)CN([C@@H](C)CO)C(=O)c2cc(NC(=O)c3ccccc3)ccc2O1	.	9[16.7 µM]	-35	11	.	-7[16.7 µM]
CNC(=O)C[C@H]1CC[C@H]2[C@@H](COc3ccc(NC(=O)C4CC4)cc3C(=O)N2C)O1	4	-43[16.7 µM]	-6	-4	-21	9[16.7 µM]
C=CCN=C1SC(C)C(=O)N1S(=O)(=O)c1ccccc1 (configuration not stated)	109*	-7	3	.	-9	14
C[C@H](CO)N1C[C@H](C)[C@H](CN(C)C(=O)C2CCCCC2)OCCCC[C@H](C)Oc2ccc(NC(=O)Nc3ccccc3)cc2C1=O	.	-6[16.7 µM]	-5	-4	47	60*[16.7 µM]
COc1ccc(S(=O)(=O)Nc2ccc3c(c2)C(=O)N([C@@H](C)CO)C[C@H](C)[C@H](CN(C)Cc2ccc(Oc4ccccc4)cc2)O3)cc1	33	-9[16.7 µM]	-3	6	46	7[16.7 µM]
COC(=O)C[C@H]1CC[C@@H]2[C@@H](COc3ccc(NC(=O)C4CCOCC4)cc3C(=O)N2C)O1	-8	20[16.7 µM]	3	2	14	.
COc1ccccc1-c1noc(CCCC(=O)NC2CCCC2)n1	-3	.	18	2	4	6
O=C(CC1C(=O)NCCN1C(=O)c1ccc([N+](=O)[O-])cc1)Nc1ccc(F)cc1 (configuration not stated)	101*	-6	-7	.	-3	-10
C[C@H](CO)N1C[C@H](C)[C@@H](CN(C)Cc2ccc(Cl)c(Cl)c2)Oc2c(NC(=O)c3ccc(-c4nccs4)cc3)cccc2C1=O	.	16[16.7 µM]	-7	9	.	19[16.7 µM]
CN(C)C(=O)C[C@H]1C[C@@H]2c3cc(NS(=O)(=O)c4ccc(F)cc4)ccc3O[C@@H]2[C@@H](CO)O1	3	-5[16.7 µM]	5	4	-4	90*[16.7 µM]
COc1ccc(/C=C2/CSC/C(=C/c3ccc(OC)c(OC)c3)C2=O)cc1OC	.	-17	-20	66*	38	i
CN(C)CCCN(C(=O)CCOc1ccccc1)c1nc2ccc(F)cc2s1	.	.	45*	9	86*	10
C[C@@H]1CN([C@H](C)CO)C(=O)c2cc(NC(=O)CCN3CCOCC3)ccc2O[C@H]1CN(C)C	19	-4[16.7 µM]	9	-4	-11	.
CCOc1ccc(Cl)cc1S(=O)(=O)n1cnc2ccccc21	-8	20	.	.	.	.
COCCOC(=O)C1=C(C)NC(SCC(=O)NC(C)(C)C)=C(C#N)C1c1ccco1 (configuration not stated)	-3	.	.	-1	-3	3
C[C@@H]1CCCCO[C@@H](CN(C)C(=O)Nc2cccc3ccccc23)[C@H](C)CN([C@H](C)CO)C(=O)c2cc(NC(=O)C3CCCCC3)ccc2O1	.	-19[16.7 µM]	-8	-3	28	-16[16.7 µM]
O=C(c1cccs1)N(Cc1nc2sc3c(c2c(=O)[nH]1)CCCC3)C1CCCC1	22	7	.	.	20	-23
C[C@H](CO)N1C[C@H](C)[C@H](CN(C)Cc2ccc(Cl)c(Cl)c2)Oc2ccc(NC(=O)CCCCCC(=O)Nc3ccccc3N)cc2CC1=O	139*	14[16.7 µM]	-1	48	68*	24[16.7 µM]
CC(=O)NCCNC(=O)CNC(=O)c1ccc(Cl)cc1	.	.	47*	.	1	-21
CO[C@H]1CN(C)C(=O)c2ccc(NS(C)(=O)=O)cc2OC[C@H](C)N(C(=O)c2ccc3c(c2)OCO3)C[C@H]1C	-2	-13[16.7 µM]	-3	-4	1	23[16.7 µM]
SMILES	C2C12 statin	miR122 inh	INS-1E GSIS act	EWS-Fli inh	PAX8 inh HTS	HIV Env fusion
COc1ccc(OCC(=O)Nc2nnc(S(=O)(=O)N3CCCCCC3)s2)cc1	113*	-4	-1	11	-1	7
CCC(=O)N1CC2(C1)CN(Cc1cc(F)ccc1F)[C@H](CO)c1c2c2ccc(OC)cc2n1C	.	.	-17	.	.	.
Cc1ccc(-n2nnc(-c3nccs3)n2)cc1	-36	100*	4	82*	36	-3
CS(=O)(=O)c1ccc(NS(=O)(=O)c2ccc3ccccc3c2)cc1	8	55	-5	-3	-1	-11
CC(C(=O)N1CCC(C(N)=O)CC1)N(c1ccc(Oc2ccccc2)cc1)S(C)(=O)=O (configuration not stated)	32	2	50*	.	.	-19
Cc1ccccc1NC(=O)COC(=O)c1ccc(S(C)(=O)=O)c([N+](=O)[O-])c1	.	.	5	10	?	18
C[C@H]1CN([C@@H](C)CO)S(=O)(=O)c2ccc(C3=CCCCC3)cc2O[C@H]1CN(C)S(=O)(=O)c1ccc(F)cc1	-2	-5[16.7 µM]	-9	33	.	40[16.7 µM]
CCC(=O)N1C[C@H](C)[C@H](OC)CN(C)C(=O)c2cc(NC(=O)NC3CCCC3)ccc2OC[C@@H]1C	.	.	6	6	.	.
CCC(O)(CC)C(=O)NN(C(=O)CCl)c1ccccc1	.	.	17	17	-19	61*
CCC(=O)Nc1ccc(NC(=S)NC(=O)c2oc3ccccc3c2C)cc1	.	-12	60*	.	-8	.
COc1ccc(NS(=O)(=O)c2ccc3c(c2)N(C(C)=O)CCO3)c(OC)c1	4	11	-3	-25	0	-6
COc1ccc(S(=O)(=O)Nc2cccc3c2O[C@H](CN(C)S(=O)(=O)c2ccc(OC)cc2)[C@H](C)CN([C@H](C)CO)C3=O)cc1	.	.	0	.	-18	.
O=C(CSc1cccc[n+]1[O-])Nc1cc(S(=O)(=O)N2CCOCC2)ccc1Cl	.	.	-4	.	.	.
COc1ccc(NC(=O)N(C)C[C@@H]2Oc3c(NC(=O)Nc4c(C)noc4C)cccc3C(=O)N([C@@H](C)CO)C[C@H]2C)cc1	12	0[16.7 µM]	4	-2	.	.
